A short description of test [1]: ATG_XTT_Cytotoxicity: Cytotoxicity Assessment in the Attagene TRANS-FACTORIAL HepG2 Assay (AID 2283584).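 On AC50: cells exposed to compound for 24 h before reading; active means loss of viability signal versus DMSO baseline.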 The method, boiled down: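 HepG2 human liver cells, transiently transfected with multiple GAL4-UAS reporter units, were dosed and read at 24 h by XTT as cell number. Loss of signal was fitted relative to DMSO negative control baseline.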
Test [2] deals with Cellular tumor antigen p53 (Homo sapiens) (UniProt P04637). As to the kind of experiment: TOX21_p53_BLA_p2_ratio: Tox21 HCT-116 p53 Agonism Beta-lactamase Assay, Ratio, Phase 2 (AID 2283592). The method, boiled down: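 Ratio endpoint: beta-lactamase cleavage of CCF4-AM, blue (460 nm) over green (530 nm). HCT116 reporter line; 16 h treatment, 37C; substrate 2 h RT.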
Test [3] can be described thus: TOX21_p53_BLA_p3_viability: Viability Assessment in the Tox21 HCT-116 p53 Agonism Beta-lactamase Assay, Phase 3 (AID 2283593).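 Further: cells exposed to compound for 16 h before reading.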 The method, boiled down: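 Cellular ATP was quantified by CellTiter-Glo luminescence, read after 30 min at room temperature. Beforehand, HCT116 cells (4000/well) received compound 5 h post-seeding, 217-fold diluted from DMSO, then incubated 16 h at 37C.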

The target in test [4] is Cellular tumor antigen p53 (Homo sapiens) (UniProt P04637). Description: TOX21_p53_BLA_p3_ratio: Tox21 HCT-116 p53 Agonism Beta-lactamase Assay, Ratio, Phase 3 (AID 2283596). The method, boiled down:
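Cells were seeded at 4000/well, rested 5 h at 37C, then dosed with DMSO compound solutions (217-fold dilution) for 16 h. CCF4-AM substrate was loaded for 2 h at room temperature, and the 460/530 nm emission ratio was fitted for gain of signal versus DMSO.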

Test [5] in a line: TOX21_p53_BLA_p4_viability: Viability Assessment in the Tox21 HCT-116 p53 Agonism Beta-lactamase Assay, Phase 4 (AID 2283597).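 Further: hits lower the luminescence signal meaning cytotoxicity.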 The method, boiled down:
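Cytotoxicity was inferred from loss of CellTiter-Glo luminescence. HCT116 cells had been dosed with compounds after 5 h plating, incubated 16 h at 37C and 5% CO2, and exposed to the CCF4-AM substrate for 2 h.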

The target in test [6] is Cellular tumor antigen p53 (Homo sapiens) (UniProt P04637). As to the kind of experiment: TOX21_p53_BLA_p5_ratio: Tox21 HCT-116 p53 Agonism Beta-lactamase Assay, Ratio, Phase 5 (AID 2283599). The method, boiled down: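 Beta-lactamase reporter ratio (blue 460 nm over green 530 nm, 405 nm excitation) after 2 h CCF4-AM loading, in HCT-116 cells exposed 16 h at 37 C to compounds pinned at 217-fold dilution. Increases relative to DMSO baseline scored.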

Test [7] can be described thus: TOX21_p53_BLA_p5_viability: Viability Assessment in the Tox21 HCT-116 p53 Agonism Beta-lactamase Assay, Phase 5 (AID 2283600). The method, boiled down:
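Luciferase-coupled ATP quantitation of cells treated for 16 h (37C, 5% CO2) with test chemicals delivered in DMSO via a 217-fold dilution; 4000 cells/well; reagent incubated 30 min at room temperature before luminescence reading.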

Test [8] deals with Cellular tumor antigen p53 (Homo sapiens) (UniProt P04637). As to the kind of experiment: TOX21_p53_BLA_p4_ratio: Tox21 HCT-116 p53 Agonism Beta-lactamase Assay, Ratio, Phase 4 (AID 2283601). The method, boiled down:
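Signal is the blue/green (460nm/530nm) ratio of cleaved versus uncleaved CCF4-AM substrate, read after 2 h substrate loading. Cells were HCT116 carrying the p53-responsive beta-lactamase reporter, dosed 16 h at 37C, 5% CO2; CellTiter-Glo measured in parallel.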

The subject of test [9] is Thyroperoxidase (TPO), gene 54314. Description: CCTE_Simmons_AUR_rTPO: CCTE's Amplex UltraRed Assay for Thyroperoxidase (TPO) Inhibition, Simmons Lab (AID 2283662).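 On AC50: potency for loss of signal meaning inhibition of peroxidase activity.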 The method, boiled down: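 Cell-free peroxidase activity assay using rat thyroid gland microsomes with excess H2O2 (300 uM) and 25 uM Amplex UltraRed. Compounds tested from 5 nM to 87.5 uM; fluorescence measured after 30 min at 37C, analysed relative to DMSO baseline.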

Test [10] in a line: CCTE_Simmons_CellTiterGLO_HEK293T: Viability Assessment in CCTE's Assays for Thyroperoxidase (TPO) Inhibition, Simmons Lab (AID 2283665).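 On AC50: cells exposed to compound for 24 h before readout; actives reduce ATP signal below DMSO vehicle meaning cytotoxicity.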 The method, boiled down: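 Luminescent ATP readout (CellTiter-Glo, 20 min at room temperature) after 24 hr exposure of HEK293T cells to 5 nM–87.5 uM final compound; signal loss relative to DMSO vehicle indicated cytotoxicity; dichlone titrated as positive control.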
For orientation: Cellular ATP, detected with luciferase, serves as a proxy for viable cell number.

Results filed as inconclusive are left out. Where a structure was tested more than once in an assay, its records may differ in their call. Active and inactive are the calls of the source. How the source made its calls: active means hit-call score of the fitted dose curve at least 0.9, where 1 is the maximum; inconclusive means response in the unintended direction; inactive means score below 0.9.

Chain of Cellular tumor antigen p53 (Homo sapiens) (P04637 whole entry, looked up): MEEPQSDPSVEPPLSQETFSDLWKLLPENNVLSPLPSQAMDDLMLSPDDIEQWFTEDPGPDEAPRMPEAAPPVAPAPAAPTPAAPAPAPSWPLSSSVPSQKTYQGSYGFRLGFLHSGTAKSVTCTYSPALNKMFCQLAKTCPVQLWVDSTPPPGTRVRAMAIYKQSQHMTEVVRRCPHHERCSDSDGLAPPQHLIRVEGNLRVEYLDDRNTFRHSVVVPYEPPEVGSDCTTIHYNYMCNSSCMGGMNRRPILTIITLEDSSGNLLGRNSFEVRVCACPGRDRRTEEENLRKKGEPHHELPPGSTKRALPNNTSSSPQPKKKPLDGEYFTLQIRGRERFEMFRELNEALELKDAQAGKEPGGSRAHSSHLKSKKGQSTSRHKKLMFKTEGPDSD

`O=C=Nc1cccc2c(N=C=O)cccc12`: the compound was classed as inactive in test [1].
The same measure, in the same setting: under `CN(C)C(C)(C)CO` stands “inactive”; under `Cc1cnccn1`, “inactive”; under `N#CCCOCCC#N`, “inactive”.
As to `c1ccc(C[P+](c2ccccc2)(c2ccccc2)c2ccccc2)cc1`, the result in [1] was inactive.
Same read-out and setting: under `COCCOCCC[Si](C)(O[Si](C)(C)C)O[Si](C)(C)C` stands “inactive”.
The AC50 is the concentration at which the activity in the assay is half-maximal. As for `Cc1ccc(S(=O)(=O)C(I)I)cc1`, in [1], the concentration at half-maximal activity (AC50) was 62.8 µM (active).
On to `CCCCOC(=O)C(C)O` (centres undefined), for which the call in test [1], in [2], in test [3], in test [4], in [5] and in test [6] was inactive.
As to `C=C(C)CCCC`, in test [1], the compound was classed as inactive.
`CCC(Cc1c(I)cc(I)c(N)c1I)C(=O)O` (centres undefined): the outcome in test [1], in test [2], in test [3], in [4], in test [5] and in [6] was inactive. The result in test [7] and in test [8] was inactive. Further, the AC50 in test [5] is 69.9 µM (active).
Take `F[Si-2](F)(F)(F)(F)F`: the compound was called inactive in test [1], in [2], in [3], in test [4], in [5] and in test [6]. The compound was called inactive in [7] and in [8].
With `CCc1ccc(C)nc1`, the call in test [1] was inactive.
`CC(C)OC=O`: the outcome in [1], in test [2], in [3], in test [4], in test [5] and in [6] was inactive. Also, the result in test [7], in test [8], in test [9] and in [10] was inactive.
`Brc1nc2ccccc2s1`: the result in test [1], in test [2], in test [3], in test [4], in [5] and in [6] was inactive. In addition, the call in test [7] and in test [8] was inactive.
As for `CCCCCC/C=C/CCCCCCCC(=O)O`, the compound was called inactive in [1], in test [2], in test [3], in test [4], in test [5] and in [6]. Moreover, the compound was called inactive in [7] and in [8].
As to `CCc1cc(Cc2cc(CC)c(N)c(CC)c2)cc(CC)c1N`, the result in test [1], in test [2], in [3], in test [4], in test [6] and in test [7] was inactive. Besides, the outcome in [8] was inactive. Moreover, the AC50 in [5] is 68 µM (active).
In the case of `CC(C)=CCCC(C)O` (centres undefined), the compound was called inactive in [1].
Regarding `O=C1C=CC(=O)N1c1ccc(Cc2ccc(N3C(=O)C=CC3=O)cc2)cc1`, the half-maximal activity concentration (AC50) in test [1] was 157 µM (active); in [2], 29.1 µM (active); in test [5] it was 75.2 µM (active); in test [6] it was 74.4 µM (active); in [7] it was 86.3 µM (active); in test [8], 68 µM (active). Further, the compound was classed as inactive in test [3] and in [4].
Take `Brc1ccccn1`: the compound was classed as inactive in test [1].
`CCCCCCCC/C=C\CCCCCCCC(=O)N(C)CC(=O)O`: the AC50 was 128 µM (active) in test [1]; 51.5 µM (active) in test [2]; 45.1 µM (active) in test [3]; 81.1 µM (active) in [4]; 83.3 µM (active) in test [5]; 79.6 µM (active) in test [6]. Further, the AC50 was 43.7 µM (active) in test [7], 83.7 µM (active) in test [8], 16.4 µM (active) in test [9] and 24.4 µM (active) in test [10].
Take `COc1ccccc1C=O`: the call in test [1] was inactive.
Same read-out and setting: under `CC(C)(C)c1cc(CCC(=O)OCC(COC(=O)CCc2cc(C(C)(C)C)c(O)c(C(C)(C)C)c2)(COC(=O)CCc2cc(C(C)(C)C)c(O)c(C(C)(C)C)c2)COC(=O)CCc2cc(C(C)(C)C)c(O)c(C(C)(C)C)c2)cc(C(C)(C)C)c1O` stands “inactive”; under `O=C=NCc1cccc(CN=C=O)c1`, “inactive”.

Values taken from PubChem BioAssay (EPA / NIEHS).
